PubChem BioAssay (Tox21)
Values without a mark were called inactive. Calls of active or inactive are those of the source. The call rests on the fitted dose curve; in most records, active means well fitted activation curve with a large enough effect in the repeat runs; inconclusive means weak or mixed curves; inactive means flat fitted curve, though single readings scatter.

Test: Caspase-3/7 induction in CHO-K1 cells by small molecules, qHTS assay (AID 1346980); further: nearly all actives have a fitted effect of over 15% in size
Conditions: CHO-K1 caspase-3/7 induction, Caspase-Glo luminescence, 17 h; series mostly up to 92.4 µM; caspase-3/7 activation: at the top concentration
Description: National Center for Advancing Translational Sciences [NCATS]
NIH Chemical Genomics Center [NCGC]
U.S. Environmental Protection Agency [EPA]
National Institutes of Environmental Health Sciences [NIEHS]
National Toxicology Program [NTP]
Apoptosis is a process of programmed cell death and plays a central role in the development of multicellular organisms. It is a highly regulated process and induces cell death by activating caspases, which are the members of cysteine aspartic acid-specific protease (caspase) family. Caspases involved in apoptosis are classified by their mechanism of action as initiator caspases (caspase-2, -8, -9 and -10) and executioner caspases (caspase-3, -6, and -7). Inhibition of apoptosis results in number of cancers, autoimmune diseases, inflammatory diseases and viral infection. To identify small molecule compounds that induce apoptosis, a homogeneous, luminescent Caspase-Glo 3/7 assay was used. Wild type CHO-K1 cells were used to screen Tox21 libraries for identifying caspase-3/7 activity inducers.
CHO-K1 cells were dispensed at 1,500 per well in 5uL of culture medium into white solid bottom 1536-well plates (Corning Life Sciences, Corning, NY) using a Multidrop Combi (Thermo Scientific, Waltham, MA) dispenser. The assay plates were incubated at 37 C and 5% CO2 for 5hr, and then 23nL of compounds dissolved in DMSO and positive control were transferred using a Pintool station (Wako, San Diego, CA). The assay plates were incubated at 37C and 5% CO2 for 17hr. For caspase-3/7 activity read, 4uL of Caspase-Glo 3/7 reagent (Promega Corporation, Madison, WI) was added to each well of the assay plates using Flying Reagent Dispenser (FRD, Aurora Discovery, San Diego, CA) and incubated the assay plates at room temperature for 30min. The luminescence signal was quantified using a ViewLux plate reader (Perkin Elmer, Shelton, CT).
On the % scale 0 is the no-effect control and ±100 the full control effect.

Compound | caspase-3/7 activation | outcome
C=CC=O | -0.95% | –
N#CN=C1SCCN1Cc1ccc(Cl)nc1 | -1.59% | –
C=CCN1CC[C@]23CCCC[C@H]2[C@H]1Cc1ccc(O)cc13 | 1.6% [at 42.5 µM] | –
O=C(O)CBr | 2.3% | –
O=C1C2CC=CCC2C(=O)N1SC(Cl)(Cl)Cl (stereo not given) | – | inactive
CCOP(=O)(CN(CCO)CCO)OCC | 0.396% | –
CCN(CCO)CCn1c(Cc2ccccc2)nc2c1c(=O)n(C)c(=O)n2C | -1.17% [at 42.5 µM] | –
CCOC(=O)CCl | -1.03% | –
CCCN1CCC[C@@H]2Cc3nc(N)ncc3C[C@H]21 | -0.0005% [at 42.5 µM] | –
CCC1(CC)C(=O)C=CNC1=O | 0.403% [at 42.5 µM] | –
c1ccc2c(c1)CCNC2 | 0.0718% | –
CC(C)c1ccc(O)cc1 | 1.3% | –
CNC(=O)Oc1ccccc1C(C)C | -0.933% | –
OCC(Cl)CCl (stereo not given) | -0.254% | –
CCSC(=O)Cl | -0.763% | –
S=C=S | 0.315% | –
Oc1ccc2c3c1O[C@H]1[C@@H](O)C=C[C@H]4[C@@H](C2)NCC[C@@]341 | -1.43% | –
CC(Cc1ccccc1)NCCCCl (stereo not given) | 0.123% [at 42.5 µM] | –
CCOC(=O)COc1ccc(Cl)cc1Cl | -0.776% | –
NC1(c2ccccc2)CCCCC1 | 0.182% | –

Compound | caspase-3/7 activation | outcome
CCC(=O)OC1(c2ccccc2)CCN(C)CC1 | -0.197% | –
COc1ccccc1OC | 0.0266% | –
Clc1ccc(C(Cl)(Cl)Cl)cn1 | 0.0716% | –
CC1=C2[C@H]3OC(=O)[C@@H](C)[C@@H]3CC[C@@]2(C)C=CC1=O | -0.146% [at 42.5 µM] | –
CCOc1cc(OP(=S)(OC)OC)nc(CC)n1 | 0.701% | –
O=C1CCCCC1Cl (stereo not given) | 0.101% | –
C=C(Cl)CCl | 1.16% | –
COc1ccc(CN2CCNCC2)c(OC)c1OC | 0.151% [at 42.5 µM] | –
CCN(CC)CCOC(=O)C(O)(c1ccccc1)c1ccccc1 | 0.904% [at 42.5 µM] | –
COc1cccc([C@@]2(O)CCCC[C@@H]2CN(C)C)c1 | -0.0407% [at 42.5 µM] | –
O=C(Cl)OCc1ccccc1 | 0.894% | –
ClCCN1CCCC1 | -0.568% [at 42.5 µM] | –
CC(C)(C)C(=O)Cl | -0.249% | –
CCOC(=O)c1ncn2c1CN(C)C(=O)c1c(I)cccc1-2 | -0.883% [at 42.5 µM] | –
C=C1CC[C@@]2(O)[C@H]3Cc4ccc(O)c5c4[C@@]2(CCN3CC2CC2)[C@H]1O5 | -0.516% [at 42.5 µM] | –
N[C@@H]1C[C@H]1c1ccccc1 | 0.113% [at 42.5 µM] | –
CC(Cc1ccccc1)NCCn1cnc2c1c(=O)n(C)c(=O)n2C (stereo not given) | -1.06% | –
C(COCC1CO1)OCC1CO1 (stereo not given) | 0.966% | –
CC1N=C(N)OC1c1ccccc1 (stereo not given) | 0.439% | –
C/C(=N\NC(=O)Nc1cc(F)cc(F)c1)c1ncccc1C(=O)O | – | inactive
